Reference: PubChem BioAssay (EPA / NIEHS)
Active and inactive are the calls of the source. The calls were made as follows: active = hit-call score of the fitted dose curve at least 0.9, where 1 is the maximum; inactive = score below 0.9.

Assays:
Conditions in all cases: mRNA level, 48 h; actives raise or lower the signal
[1] = read-out: Cytochrome P450 7A1 (Homo sapiens) (UniProt P22680); experiment: LTEA_HepaRG_CYP7A1: Life Technologies and Expression Analysis (LTEA) Assay for Cytochrome P450 7A1 (CYP7A1) using HepaRG (AID 2283496)
In short: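 HepaRG cells plated 48 h, then switched to serum-free induction medium and exposed in duplicate for 48 h to 8-point half-log series from 100 uM in 0.5% DMSO. CYP7A1 mRNA by qRT-PCR (TaqMan), normalized to ACTB/GAPDH/POLR2A; bidirectional fit versus DMSO.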

[2] = read-out: Glutathione S-Transferase (GSTA2), GSTA2 (gene 2939); experiment: LTEA_HepaRG_GSTA2: Life Technologies and Expression Analysis (LTEA) Assay for Glutathione S-Transferase (GSTA2) using HepaRG (AID 2283497)
In short: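 Human HepaRG cells, plated 48 h, then exposed in serum-free induction medium for 48 h to eight half-log concentrations up to 100 uM in 0.5% DMSO, duplicate. GSTA2 mRNA by qRT-PCR, normalized to ACTB/GAPDH/POLR2A; bidirectional fit versus DMSO.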

[3] = read-out: Glutamate-cysteine ligase catalytic (GCLC), GCLC (gene 2729); experiment: LTEA_HepaRG_GCLC: Life Technologies and Expression Analysis (LTEA) Assay for Glutamate-cysteine ligase catalytic (GCLC) using HepaRG (AID 2283498)
In short: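 Differentiated human HepaRG cells, plated 48 h then switched to serum-free induction medium, were exposed in duplicate for 48 h to 8 half-log concentrations topping at 100 uM in 0.5% DMSO. GCLC mRNA was quantified by qRT-PCR against ACTB, GAPDH and POLR2A.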

[4] = read-out: growth arrest and DNA damage 45 (GADD45G), GADD45G (gene 10912); experiment: LTEA_HepaRG_GADD45G: Life Technologies and Expression Analysis (LTEA) Assay for growth arrest and DNA damage 45 (GADD45G) using HepaRG (AID 2283499)
In short: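 Differentiated human HepaRG cells in serum-free induction medium were exposed for 48 h to 8 half-log concentrations up to 100 uM in 0.5% DMSO, in duplicate. GADD45G mRNA was measured by TaqMan qRT-PCR, normalised to ACTB, GAPDH and POLR2A, and fitted bidirectionally against DMSO.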

[5] = read-out: Glutamate-cysteine ligase regulatory (GCLM), GCLM (gene 2730); experiment: LTEA_HepaRG_GCLM: Life Technologies and Expression Analysis (LTEA) Assay for Glutamate-cysteine ligase regulatory (GCLM) using HepaRG (AID 2283500)
In short: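 Differentiated HepaRG cells exposed 48 h in serum-free induction medium to eight half-log concentrations up to 100 uM (0.5% DMSO). GCLM mRNA by TaqMan qRT-PCR, normalized to ACTB, GAPDH and POLR2A; bidirectional fit versus DMSO.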

[6] = read-out: Glutathione S-transferase M3 (GSTM3), GSTM3 (gene 2947); experiment: LTEA_HepaRG_GSTM3: Life Technologies and Expression Analysis (LTEA) Assay for Glutathione S-transferase M3 (GSTM3) using HepaRG (AID 2283501)
In short: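 Differentiated HepaRG cells in serum-free induction medium were exposed in duplicate for 48 h to 8 half-log concentrations up to 100 uM in 0.5% DMSO. GSTM3 mRNA was measured by TaqMan qRT-PCR, normalized to ACTB/GAPDH/POLR2A, and fitted bidirectionally versus DMSO.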

[7] = read-out: Heat shock 70 kDa protein 1 (HSPA1A), gene 3303; experiment: LTEA_HepaRG_HSPA1A: Life Technologies and Expression Analysis (LTEA) Assay for Heat shock 70 kDa protein 1 (HSPA1A) using HepaRG (AID 2283502)
In short: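 Human HepaRG cells in serum-free induction medium were exposed in duplicate for 48 h to 8 half-log concentrations, highest 100 uM, in 0.5% DMSO. HSPA1A mRNA read by TaqMan qRT-PCR, normalized to ACTB, GAPDH, POLR2A, fitted bidirectionally against DMSO.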

[8] = read-out: Hypoxia-inducible factor 1-alpha (Homo sapiens) (UniProt Q16665); experiment: LTEA_HepaRG_HIF1A: Life Technologies and Expression Analysis (LTEA) Assay for Hypoxia-inducible factor 1 (HIF1A) Trancription factor using HepaRG (AID 2283503)
In short: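 Differentiated HepaRG cells in serum-free induction medium exposed 48 h, in duplicate, to 8-point half-log series from 100 uM in 0.5% DMSO. HIF1A mRNA measured by TaqMan qRT-PCR, normalized to ACTB/GAPDH/POLR2A, fitted bidirectionally versus DMSO.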

[9] = read-out: 3-Hydroxy-3-Methylglutaryl-CoA Synthase 2 (HMGCS2), HMGCS2 (gene 3158); experiment: LTEA_HepaRG_HMGCS2: Life Technologies and Expression Analysis (LTEA) Assay for 3-Hydroxy-3-Methylglutaryl-CoA Synthase 2 (HMGCS2) using HepaRG (AID 2283504)
In short: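 Differentiated human HepaRG cells were exposed in duplicate for 48 h in serum-free induction medium to eight concentrations (top 100 uM, half-log steps, 0.5% DMSO). HMGCS2 mRNA was quantified by TaqMan qRT-PCR, normalised to ACTB, GAPDH and POLR2A, then fitted bidirectionally against DMSO.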

HGF (gene 3082) = experiment: LTEA_HepaRG_HGF: Life Technologies and Expression Analysis (LTEA) Assay for Hepatocyte Growth Facto (HGF) using HepaRG (AID 2283505)
In short: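 Differentiated human HepaRG cells in serum-free induction medium were exposed in duplicate for 48 h to eight concentrations (top 100 uM, half-log steps, 0.5% DMSO). HGF mRNA was quantified by qRT-PCR, normalized to ACTB, GAPDH and POLR2A.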

[10] = read-out: Insulin Like Growth Factor 1 (IGF1), IGF1 (gene 3479); experiment: LTEA_HepaRG_IGF1: Life Technologies and Expression Analysis (LTEA) Assay for Insulin Like Growth Factor 1 (IGF1) using HepaRG (AID 2283506)
In short: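 Differentiated HepaRG cells in serum-free induction medium, exposed 48 h in duplicate to 8 half-log concentrations up to 100 uM in 0.5% DMSO. IGF1 mRNA by Fluidigm qRT-PCR, normalised to ACTB, GAPDH and POLR2A.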

[11] = read-out: Intercellular Adhesion Molecule 1 (ICAM1), ICAM1 (gene 3383); experiment: LTEA_HepaRG_ICAM1: Life Technologies and Expression Analysis (LTEA) Assay for Intercellular Adhesion Molecule 1 (ICAM1) using HepaRG (AID 2283507)
In short: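 Differentiated HepaRG cells in serum-free induction medium were exposed in duplicate for 48 h to eight half-log concentrations up to 100 uM in 0.5% DMSO. Transcript levels were measured by qRT-PCR normalized to ACTB, GAPDH and POLR2A; bidirectional fits relative to DMSO.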

[12] = read-out: Insulin-like growth factor-binding protein 1 (IGFBP1), IGFBP1 (gene 3484); experiment: LTEA_HepaRG_IGFBP1: Life Technologies and Expression Analysis (LTEA) Assay for Insulin-like growth factor-binding protein 1 (IGFBP1) using HepaRG (AID 2283508)
In short: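 Differentiated human HepaRG cells in serum-free induction medium were exposed in duplicate for 48 h to eight concentrations, top 100 uM with half-log dilutions, in 0.5% DMSO. Transcript levels came from qRT-PCR normalised to ACTB, GAPDH and POLR2A, fitted bidirectionally against DMSO.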

[13] = read-out: Interleukin 6 (IL6), IL6 (gene 3569); experiment: LTEA_HepaRG_IL6: Life Technologies and Expression Analysis (LTEA) Assay for Interleukin 6 (IL6) using HepaRG (AID 2283509)
In short: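 Differentiated human HepaRG cells, plated 48 h then switched to serum-free induction medium, were exposed in duplicate for 48 h to eight half-log concentrations up to 100 uM in 0.5% DMSO. IL6 mRNA measured by qRT-PCR, normalized to ACTB/GAPDH/POLR2A.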

[14] = read-out: Interleukin 6 Receptor (IL6R), IL6R (gene 3570); experiment: LTEA_HepaRG_IL6R: Life Technologies and Expression Analysis (LTEA) Assay for Interleukin 6 Receptor (IL6R) using HepaRG (AID 2283510);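 as to AC50: TaqMan qRT-PCR signal normalized to ACTB GAPDH and POLR2A housekeeping genes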
In short: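 Differentiated HepaRG cells, plated 48 h, then exposed in duplicate for 48 h in serum-free induction medium to 8 half-log concentrations (top 100 uM, 0.5% DMSO). IL6R mRNA measured by TaqMan qRT-PCR, normalized to ACTB/GAPDH/POLR2A; bidirectional fit vs DMSO.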

[15] = read-out: Potassium channel subfamily K member 1 (KCNK1), KCNK1 (gene 3775); experiment: LTEA_HepaRG_KCNK1: Life Technologies and Expression Analysis (LTEA) Assay for Potassium channel subfamily K member 1 (KCNK1) using HepaRG (AID 2283511)
In short: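 Differentiated human HepaRG cells in serum-free induction medium were exposed in duplicate for 48 h to 8 half-log concentrations up to 100 uM in 0.5% DMSO. KCNK1 mRNA was measured by TaqMan qRT-PCR, normalized to ACTB, GAPDH and POLR2A, and fitted bidirectionally versus DMSO.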

[16] = read-out: Keratin 19 (KRT19), KRT19 (gene 3880); experiment: LTEA_HepaRG_KRT19: Life Technologies and Expression Analysis (LTEA) Assay for Keratin 19 (KRT19) using HepaRG (AID 2283512)
In short: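 Differentiated human HepaRG cells, plated 48 h, were exposed in duplicate for 48 h in serum-free induction medium to eight half-log concentrations up to 100 uM in 0.5% DMSO. KRT19 mRNA was quantified by qRT-PCR, normalized to ACTB, GAPDH and POLR2A, and fitted bidirectionally versus DMSO.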

[17] = read-out: Lipase C (LIPC), LIPC (gene 3990); experiment: LTEA_HepaRG_LIPC: Life Technologies and Expression Analysis (LTEA) Assay for Lipase C (LIPC) using HepaRG (AID 2283514)
In short: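 Differentiated human HepaRG cells in serum-free induction medium were exposed in duplicate for 48 h to eight concentrations (top 100 uM, half-log steps, 0.5% DMSO). LIPC mRNA was quantified by TaqMan qRT-PCR, normalized to ACTB, GAPDH and POLR2A, with bidirectional fitting versus DMSO.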

[18] = read-out: Lipoprotein lipase (LPL), LPL (gene 4023); experiment: LTEA_HepaRG_LPL: Life Technologies and Expression Analysis (LTEA) Assay for Lipoprotein lipase (LPL) using HepaRG (AID 2283515)
In short: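 Differentiated human HepaRG cells in serum-free induction medium were exposed in duplicate for 48 h to eight half-log concentrations (top 100 uM) in 0.5% DMSO. LPL mRNA was quantified by TaqMan qRT-PCR, normalized to ACTB, GAPDH and POLR2A.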

Measured: AC50

Hypoxia-inducible factor 1-alpha (Homo sapiens), sequence (Q16665 whole entry, looked up): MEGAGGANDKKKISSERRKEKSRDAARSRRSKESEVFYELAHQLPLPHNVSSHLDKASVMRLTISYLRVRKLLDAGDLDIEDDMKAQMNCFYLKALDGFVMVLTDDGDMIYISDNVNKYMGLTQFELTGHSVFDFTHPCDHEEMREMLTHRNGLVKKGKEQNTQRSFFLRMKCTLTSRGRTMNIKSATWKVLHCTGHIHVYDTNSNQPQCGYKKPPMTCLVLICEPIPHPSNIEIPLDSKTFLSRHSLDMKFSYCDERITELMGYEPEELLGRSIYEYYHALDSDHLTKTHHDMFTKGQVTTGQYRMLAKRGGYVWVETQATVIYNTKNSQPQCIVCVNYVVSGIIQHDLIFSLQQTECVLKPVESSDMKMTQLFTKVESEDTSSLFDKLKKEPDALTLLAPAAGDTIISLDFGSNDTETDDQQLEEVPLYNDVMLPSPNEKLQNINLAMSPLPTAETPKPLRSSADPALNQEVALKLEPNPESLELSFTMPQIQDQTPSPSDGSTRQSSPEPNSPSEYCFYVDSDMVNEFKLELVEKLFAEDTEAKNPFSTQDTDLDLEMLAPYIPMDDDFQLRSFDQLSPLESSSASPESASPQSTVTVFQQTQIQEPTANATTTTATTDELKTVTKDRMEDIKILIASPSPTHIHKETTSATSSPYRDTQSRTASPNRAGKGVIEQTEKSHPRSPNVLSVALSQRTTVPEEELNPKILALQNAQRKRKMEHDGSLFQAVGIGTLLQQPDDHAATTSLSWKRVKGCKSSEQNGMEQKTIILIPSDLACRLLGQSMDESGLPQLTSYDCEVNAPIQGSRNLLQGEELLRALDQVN

CC(C)(C)c1cc(/C=C2\SC(N)=NC2=O)cc(C(C)(C)C)c1O
active: [1] 25.2 µM | [2] 91.4 µM | [3] 14.5 µM | [4] 21.5 µM | [8] 68.8 µM | [9] 50 µM | HGF (gene 3082) 24.5 µM | [10] 93.3 µM | [11] 29.9 µM | [12] 85.1 µM | [13] 29.8 µM
inactive: [5] | [6] | [7] | [14] | [15] | [16] | [17] | [18]

O=C(O)c1ccccc1C(=O)OCc1ccccc1
active: [4] 5.56 µM
inactive: all other assays above

O=C(OCCCCCCOC(=O)c1ccccc1)c1ccccc1
inactive: all assays above

Oc1ccccc1
inactive: all assays above

Clc1ccccc1C(c1ccccc1)(c1ccccc1)n1ccnc1
inactive: [6] | [7] | [15]
active: [1] 28.5 µM | [2] 50 µM | [3] 63 µM | [4] 28 µM | [5] 24.2 µM | [9] 24.3 µM | HGF (gene 3082) 26.7 µM | [10] 15.8 µM | [11] 90.6 µM | [12] 16.7 µM | [13] 88.6 µM | [14] 93 µM | [16] 20.2 µM | [17] 93.1 µM | [18] 89.8 µM

CCCCCc1ccc(N)cc1
inactive: all assays above

O=C=NCCCCCCN=C=O
inactive: all assays above

COCC(C)OCC(C)OCC(C)O (stereo not given)
inactive: all assays above

CCCC(=O)OCCC(C)C
inactive: all assays above
